Experimental data published in PubChem BioAssay (NCI).
About 83,000 compounds went through this panel and 20% of them were active in at least one assay; those are over-represented in the sample as a whole.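 Cell lines were cultured in 96-well plates, exposed to a single compound concentration, and assessed for percent growth 48 hours later.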 Values without a mark were called inactive. Calls of active or inactive are those of the source. The calls were made as follows: active = growth percent below 10; inactive = the rest.

Tests used:
Experiment in all cases: NCI-60 one-dose screen, 48 h (100 = growth as untreated, 0 = no growth, -100 = all killed)
Details in all cases: 10 µM unless noted
NCI-H23 lung = test system: NCI-H23 lung
NCI-H226 lung = test system: NCI-H226 lung
NCI-H322M lung = test system: NCI-H322M lung
HOP-62 NSCLC = test system: HOP-62 NSCLC
NCI-H460 lung = test system: NCI-H460 lung
HOP-92 NSCLC = test system: HOP-92 NSCLC
NCI-H522 lung = test system: NCI-H522 lung
A549/ATCC NSCLC = test system: A549/ATCC NSCLC
786-0 renal = test system: 786-0 renal
COLO 205 colon = test system: COLO 205 colon

SMILES | growth (NCI-H23 lung) | growth (NCI-H226 lung) | growth (NCI-H322M lung) | growth (HOP-62 NSCLC) | growth (NCI-H460 lung) | growth (HOP-92 NSCLC) | growth (NCI-H522 lung) | growth (A549/ATCC NSCLC) | growth (786-0 renal) | growth (COLO 205 colon)
Cc1nc2sc(C(=O)Nc3cccc(Br)c3)c(N)c2cc1C(O)c1ccccc1 (stereo not given) | 25.1% | 61.7% | 61% | 47.5% | 4.9% (active) | 76.3% | 9.66% (active) | 20.4% | 36.2% | 16.6%
Cc1[nH]c(C(=O)Nc2ccccc2OC2CCNCC2)c(Cl)c1Cl | 42.8% | 98.6% | 31.3% | 11.4% | 5.07% (active) | -2.05% (active) | -24.7% (active) | 27.3% | -56.6% (active) | -9.94% (active)
CCN(C)S(=O)(=O)Nc1cccc(Nc2ncnc3cc(NC(=O)CCl)ccc23)c1Cl | -27.1% (active) | 6.77% (active) | 73.9% | -50.1% (active) | -22.5% (active) | 24.6% | -70.6% (active) | 18.5% | -82.8% (active) | -33.9% (active)
C=CC(=O)N1CCN(c2cccc(Oc3nccc(Nc4nnc(-c5ccc(Br)cc5)s4)n3)c2)CC1 | 79% | 88.8% | 92.3% | 62.2% | 25.6% | 88.3% | -2.86% (active) | 47.3% | 73.5% | 63.4%
COc1cc(C2CC(c3ccc(Nc4nc(Nc5ccc(Cl)cc5)nc(Nc5ccc(Cl)cc5)n4)cc3)=NN2C(C)=O)cc(OC)c1OC (stereo not given) | 83.3% | 104% | 106% | 105% | 106% | -3.51% (active) | 86.8% | 91.1% | 90.6% | 97.9%
Cc1c(-c2ccc(O)cc2)n(Cc2ccc(OCCN3CCCCCC3)cc2)c2ccc(O)cc12 | 77% | 89.7% | 92.3% | 80.6% | 89.3% | 59.3% | 75.5% | 72.5% | 75.7% | 106%
O=C(Nc1cccc(-c2ccc(N3CCOCC3)nn2)c1)Nc1cccc(C(F)(F)F)c1 | 70.4% | 61.8% | 89.6% | 76.8% | 79.1% | 58.6% | 46.4% | 56.4% | 92.1% | 81%
COc1ccc(C(=O)/C=C/c2c(C(F)(F)F)nc3ccccn23)cc1OC | 0.445% (active) | 79.4% | 24% | 11.1% | -33.6% (active) | 5.04% (active) | 10.8% | 43.1% | 10.3% | -1.6% (active)
CCN1C(=S)N(c2ccccc2)C2C1NN=c1s/c(=C3\C(=O)N(C(C)C)c4ccccc43)c(=O)n12 (stereo not given) | 75.4% | 66.7% | 82.8% | 73.4% | 47.8% | 100% | 78.6% | 57.8% | 93.7% | 89.4%
NC(N)=NCCCCCNc1noc(Cc2c[nH]c3cc(Br)ccc23)n1 | 64% | 63.2% | 77.3% | 58.3% | 68% | 16.2% | 47.8% | 65.3% | 91.7% | 64.7%
Ic1ccc(OCCCCn2ccnc2)cc1 | 66.6% | 80.5% | 85.3% | 72.3% | 92.5% | 34.7% | 67.4% | 78.1% | 83.7% | 29.3%
O=C(/C=C/c1cn(-c2ccccc2)nc1-c1ccc(Cl)cc1)c1ccc(F)cc1 | 69.9% | 85.8% | 77.2% | 102% | 74% | 99.2% | 87.1% | 79.7% | 62.8% | 93.4%
Clc1cc(Cl)c(Cl)c(-c2nnc(SCc3ccncc3Br)o2)c1 | 87.7% | 98% | 102% | 82.5% | 95.9% | 84.4% | 83.8% | 153% | 93.7% | 110%
Nc1ncnc2c1c(-c1cccc(Cl)c1)nn2CC(=O)N1CCOCC1 | 97.5% | 93% | 102% | 109% | 107% | 105% | 102% | 99.9% | 94.8% | 116%
C=CCOC(=O)Nc1cccn([C@H](Cc2ccccc2)C(=O)NCCC(C)C)c1=O | 89.7% | 82% | 103% | 104% | 105% | 87.5% | 99.5% | 97.9% | 112% | 110%
CCOC(=O)C1=C(C)NC(=O)NC1c1c(Cl)n(CCCl)c2ccccc12 (stereo not given) | 92.5% | 92% | 92.6% | 90.8% | 98.9% | 42.9% | 90% | 95.4% | 92.9% | 117%
COc1c(B(O)O)cccc1-c1nc2c(F)cc3[nH]ncc3c2c2c1CCCC2 | -11.1% (active) | 9.55% (active) | 7.84% (active) | 9.83% (active) | 4.81% (active) | 14.4% | 1.23% (active) | 12.2% | 0.342% (active) | -20.2% (active)
CCn1cc(C(=O)O)c(=O)c2cc(F)c(N3CCN(CC(=O)Nc4ccc(S(=O)(=O)Nc5nccc(C)n5)cc4)C(C)C3)c(F)c21 (stereo not given) | 103% | 97.1% | 104% | 103% | 104% | 119% | 105% | 111% | 112% | 118%
OCCn1cc(-c2nc(-c3c[nH]c4ncccc34)cs2)c2cc(F)ccc21 | 76.2% | 48.4% | 66.3% | 71.9% | 65.7% | 52.3% | 45.5% | 63% | 81.9% | 66.4%
CCc1ncnc2c1ccn2C(C)c1ccc(OC)c(F)c1 (stereo not given) | 38.9% | 77.2% | 79.7% | 41.3% | 30.8% | 43.2% | 43.3% | 41.1% | 74.9% | 26.3%
O=C(CSc1oc(-c2ccccc2)nc1S(=O)(=O)c1ccccc1)Nc1ccc(F)cc1 | 78.6% | 87% | 76.9% | 86.1% | 93.5% | 2.48% (active) | 72.2% | 76.9% | 59.1% | 101%
O=C1c2c(c3c4ccccc4[nH]c3c3ccc4ccccc4c23)C(=O)N1CCN1CCOCC1 | 32.6% | 61.4% | 51.8% | 45.8% | 2.17% (active) | 66.1% | 29.1% | 28.8% | 52.5% | 55.5%
CC(C)c1ccc(Cc2cnc(NC(=O)c3cc(Br)cs3)s2)cc1 | 47.6% | 24.5% | 45.6% | 35.8% | 13.6% | 35.7% | -1.16% (active) | 31.4% | 31.3% | 15.4%
COc1cc2ncnc(Nc3ccc(S(=O)(=O)Nc4cc(C)on4)cc3)c2cc1OCCCN1CCN(c2ccc(F)cc2)CC1 | 105% | 98.1% | 99.6% | 92.2% | 102% | 125% | 91% | 101% | 110% | 105%
CCOC(=O)c1ccc(NC(=O)c2nc(-c3cc(OC)c(OC)c(OC)c3)n(-c3ccc(Cl)cc3)n2)cc1 | 91.3% | 90.9% | 81.1% | 97.6% | 97.1% | 71.8% | 67.2% | 88.9% | 93.5% | 104%
N#CSc1c[nH]c2cccc(/C=C/C(=O)/C=C(/C=C/c3cccc4[nH]cc(SC#N)c34)OB(F)F)c12 | -45.4% (active) | -75.9% (active) | 53.7% | -26.1% (active) | 4.16% (active) | -62.1% (active) | -65.2% (active) | -8.65% (active) | -51.6% (active) | -60% (active)
